Experimental data reported in PubChem BioAssay (Tox21).
Results filed as inconclusive are left out. Where a call stands in place of a potency, no number is given. The source made the active and inactive calls. Unless noted, calls follow the shape of the dose curve; as a rule, active = well fitted curve in the direction sought with a large enough effect in the repeat runs; inconclusive = weak or mixed curves; inactive = no such curve, though single readings can be large; an effect the other way counts as inactive or inconclusive.

Experiments:
[1] = molecular target: Progesterone receptor (Homo sapiens) (UniProt P06401); test: qHTS assay to identify small molecule agonists of the progesterone receptor (PR) signaling pathway (AID 1346784; calls by dose curve; also: nearly all actives have a fitted effect of over 30% in size; also: potency is read from the fitted curve at half-maximal effect)
Outline: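 PR-UAS-bla HEK 293T cells (beta-lactamase reporter under UAS) in 2% charcoal-stripped FBS, dosed with 23 nL compound after 6 hr, incubated 16hr at 37C. LiveBLAzer B/G FRET substrate added, fluorescence read after 2 hours.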

[2] = molecular target: Progesterone receptor (Homo sapiens) (UniProt P06401); test: qHTS assay to identify small molecule antagonists of the progesterone receptor (PR) signaling pathway (AID 1346795; active = well fitted inhibition curve with a large enough effect in the signal ratio in the repeat runs, not every such curve was filed as active; the % refers to the signal ratio; also: potency is read from the fitted curve at half-maximal effect)
Outline: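 PR-UAS-bla HEK293T cells with beta-lactamase reporter under UAS control, in 2% charcoal-stripped FBS, treated with compounds plus 1 nM promegestone (R5020, final) for 16 hr at 37C. Read-out: FRET beta-lactamase substrate fluorescence after 2 hr at room temperature.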

[3] = qHTS assay to identify small molecule antagonists of the TGF-beta/Smad signaling pathway - cell viability counter screen (AID 1346824); also: nearly all actives have a fitted effect of over 50% in size
Outline: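 SBE-bla HEK 293T cells, incubated overnight, then compound plus 0.25 ng/mL TGF-beta1 (stock added) for 5 hr at 37 C. Viability was read in the same wells by CellTiter-Glo luminescence after 30 min at room temperature.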

[4] = qHTS assay to identify small molecule agonists of the TGF-beta/Smad signaling pathway - cell viability counter screen (AID 1346829); also: top concentration of the series differs between compounds; nearly all actives have a fitted effect of over 45% in size
Outline: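 CellTiter-Glo luminescence readout; SBE-bla HEK 293T cells, overnight plating, compound 5 hr at 37 C/5% CO2, then bla substrate 2 hr RT, then CellTiter-Glo 30 min RT.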

[5] = qHTS assay to identify small molecule agonists of the TGF-beta/Smad signaling pathway (AID 1346859; active = well fitted activation curve with a large enough effect in the signal ratio in the repeat runs, not every such curve was filed as active; the % refers to the signal ratio; also: series mostly up to about 77 µM)
Outline: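 SBE-bla HEK293T cells plated overnight, then compound exposure for 5 h at 37 C. Beta-lactamase reporter read with LiveBLAzer B/G FRET substrate after 2 h at room temperature, fluorescence at 405 nm excitation, 460/530 nm emission.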

[6] = molecular target: Thyrotropin-releasing hormone receptor (Homo sapiens) (UniProt P34981); test: qHTS assay to identify small molecule antagonists of the thyrotropin-releasing hormone receptor (TRHR) signaling pathway (AID 1346877; active = well fitted inhibition curve with a large enough effect in the repeat runs, not every such curve was filed as active; also: series mostly up to about 51 µM)
Outline: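 Human TRHR in HEK293 cells; inhibition of the intracellular calcium rise triggered by 1 nM TRH was followed by fluorescence over 3 min. Compounds were run at 15 concentrations, three replicates each.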

[7] = molecular target: Thyrotropin-releasing hormone receptor (Homo sapiens) (UniProt P34981); test: qHTS assay to identify small molecule agonists of the thyrotropin-releasing hormone receptor (TRHR) signaling pathway (AID 1346891; calls by dose curve; also: series mostly up to about 58 µM)
Outline: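 HEK293 cells expressing TRHR plated 18 h at 37 C/5% CO2, calcium dye-loaded 2 h at 37 C, then compound added (agonist mode); kinetic calcium fluorescence read 3 min at 1 s intervals; 15 concentrations in triplicate.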

[8] = Human pregnane X receptor (PXR) small molecule agonists, qHTS cell viability counter screen (AID 1346977); also: nearly all actives have a fitted effect of over 50% in size; also: potency is read from the fitted curve at half-maximal effect
Outline: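 PXR-Luc HepG2 cells (2,000/well, 5% charcoal-stripped FBS) preincubated 5 hr, then exposed to compounds 24 hr at 37 C. Viability read in the same wells by CellTiter-Fluor fluorescence, reagent added at 23 hr, 1 hr incubation.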

[9] = qHTS assay to identify small molecule agonists of the progesterone receptor (PR) signaling pathway - cell viability counter screen (AID 1346799; calls by dose curve; also: nearly all actives have a fitted effect of over 45% in size)
Outline: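 Counter screen in the PR-UAS-bla HEK293T wells (2% charcoal-stripped FBS, 16 h compound exposure at 37 C) after the bla read. CellTiter-Glo added, 30 min at room temperature, luminescence read as cell viability.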

[10] = qHTS assay to identify small molecule antagonists of the progesterone receptor (PR) signaling pathway - cell viability counter screen (AID 1346798); also: nearly all actives have a fitted effect of over 50% in size; also: potency is read from the fitted curve at half-maximal effect
Outline: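 PR-UAS-bla HEK293T cells, 3,000/well in 2% charcoal-stripped FBS medium, dosed with compounds plus R5020 agonist and incubated 16 h at 37C. Viability then measured in the same wells by CellTiter-Glo luminescence after 30 min at RT.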

Chain of Progesterone receptor (Homo sapiens) (P06401 whole entry, looked up): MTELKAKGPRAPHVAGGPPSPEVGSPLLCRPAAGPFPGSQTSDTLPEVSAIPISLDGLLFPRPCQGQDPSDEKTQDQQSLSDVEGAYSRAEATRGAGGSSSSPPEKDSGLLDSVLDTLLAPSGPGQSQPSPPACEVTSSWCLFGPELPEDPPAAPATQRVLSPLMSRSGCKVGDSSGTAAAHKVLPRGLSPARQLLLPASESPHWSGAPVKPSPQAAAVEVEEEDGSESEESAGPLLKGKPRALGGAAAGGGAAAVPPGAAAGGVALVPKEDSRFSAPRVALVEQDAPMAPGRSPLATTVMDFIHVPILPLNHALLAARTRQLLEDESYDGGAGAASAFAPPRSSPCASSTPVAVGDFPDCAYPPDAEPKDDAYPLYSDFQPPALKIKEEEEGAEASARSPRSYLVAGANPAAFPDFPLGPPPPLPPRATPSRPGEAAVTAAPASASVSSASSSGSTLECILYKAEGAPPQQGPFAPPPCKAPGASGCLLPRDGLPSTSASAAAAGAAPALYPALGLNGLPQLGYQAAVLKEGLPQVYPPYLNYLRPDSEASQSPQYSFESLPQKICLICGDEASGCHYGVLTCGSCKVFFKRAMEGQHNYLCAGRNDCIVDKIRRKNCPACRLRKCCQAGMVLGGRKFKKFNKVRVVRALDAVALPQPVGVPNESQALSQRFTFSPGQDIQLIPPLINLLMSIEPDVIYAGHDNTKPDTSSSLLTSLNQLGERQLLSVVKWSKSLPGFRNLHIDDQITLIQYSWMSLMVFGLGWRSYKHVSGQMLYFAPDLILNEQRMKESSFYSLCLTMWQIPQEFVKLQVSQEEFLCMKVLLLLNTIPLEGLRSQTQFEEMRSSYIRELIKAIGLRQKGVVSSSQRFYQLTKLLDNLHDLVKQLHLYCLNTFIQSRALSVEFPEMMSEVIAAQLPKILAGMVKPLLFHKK
Chain of Thyrotropin-releasing hormone receptor (Homo sapiens) (P34981 whole entry, looked up): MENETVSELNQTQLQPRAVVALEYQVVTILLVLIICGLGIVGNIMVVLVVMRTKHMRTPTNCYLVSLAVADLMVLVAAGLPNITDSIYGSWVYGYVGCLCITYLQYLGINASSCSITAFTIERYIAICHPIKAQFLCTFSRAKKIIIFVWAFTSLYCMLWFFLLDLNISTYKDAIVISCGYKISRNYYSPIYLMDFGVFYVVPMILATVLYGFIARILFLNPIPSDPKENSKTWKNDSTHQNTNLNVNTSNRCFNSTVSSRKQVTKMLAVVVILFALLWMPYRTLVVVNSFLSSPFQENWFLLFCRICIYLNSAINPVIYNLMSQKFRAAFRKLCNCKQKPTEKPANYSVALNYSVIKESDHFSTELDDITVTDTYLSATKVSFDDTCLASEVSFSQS

| Compound | Potency [1] | Potency [2] | outcome [3] | outcome [4] | outcome [5] | outcome [6] | Potency [7] | Potency [8] | Potency [9] | Potency [10] |
| --- | --- | --- | --- | --- | --- | --- | --- | --- | --- | --- |
| CCc1nn(CCCN2CCN(c3cccc(Cl)c3)CC2)c(=O)n1CCOc1ccccc1 | inactive | 26.6 µM (active) | inactive | inactive | inactive | inactive | inactive | 23.7 µM (active) | – | – |
| CC(C)(C)C(=O)O | inactive | inactive | inactive | inactive | inactive | inactive | inactive | inactive | inactive | – |
| Fc1c(F)c(F)c(Br)c(F)c1F | inactive | inactive | inactive | inactive | inactive | inactive | inactive | – | inactive | – |
| CCCCOC(=O)CCS | inactive | inactive | – | – | inactive | – | – | inactive | inactive | – |
| C=CCNc1nc(NCC=C)nc(N2CCN(C(c3ccc(F)cc3)c3ccc(F)cc3)CC2)n1 | inactive | 2.98 µM (active) | inactive | inactive | inactive | inactive | inactive | inactive | – | – |
| Brc1cc(-c2ccc(Br)c(Br)c2Br)cc(Br)c1Br | inactive | – | inactive | inactive | inactive | inactive | inactive | – | inactive | inactive |
| COC(=O)[C@@H]1CC2=CC(=O)CC[C@]2(C)[C@@]23O[C@@H]2C[C@@]2(C)[C@@H](CC[C@@]24CCC(=O)O4)[C@H]13 | inactive | – | inactive | inactive | inactive | inactive | inactive | – | inactive | inactive |
| CCn1cc(C(=O)O)c(=O)c2cc(F)c(N3CCNCC3)nc21 | inactive | inactive | inactive | inactive | inactive | – | – | inactive | – | inactive |
| CCC(Cc1ccccc1)(C(=O)c1ccc(N2CCOCC2)cc1)N(C)C (stereo not given) | inactive | 48.6 µM (active) | – | – | inactive | inactive | inactive | – | – | – |
| CCCCC(CC)C(=O)OCCOCCOCCOCCOC(=O)C(CC)CCCC (stereo not given) | inactive | inactive | inactive | – | inactive | inactive | inactive | inactive | – | inactive |
| CC(=O)OCC(=O)[C@@]12OC(C)(C)O[C@@H]1C[C@H]1[C@@H]3C[C@H](F)C4=CC(=O)C=C[C@]4(C)[C@@]3(F)[C@@H](O)C[C@@]12C | 0.0033 µM (active) | inactive | inactive | inactive | inactive | – | – | inactive | – | inactive |
| CCCCCCCC/C=C\CCCCCCCC(=O)OC | inactive | inactive | inactive | inactive | inactive | – | – | inactive | – | – |
| O=C(Nc1ccc([N+](=O)[O-])cc1)Nc1ccc([N+](=O)[O-])cc1 | inactive | inactive | inactive | inactive | inactive | inactive | inactive | inactive | – | – |
| CN(C)CCOC1=Cc2ccccc2Sc2ccc(Cl)cc21 | inactive | – | inactive | inactive | inactive | inactive | inactive | – | inactive | inactive |
| CCOC(=O)c1ccccc1C | inactive | – | inactive | inactive | inactive | inactive | inactive | – | – | 15.4 µM (active) |
